Many of the other results were omitted from the sample, so hits are more common in it than they were.
ROC1-CUL1 inh – blocks human RBX1-Cullin-1 di-ubiquitin formation; AID 1347404; inhibition, % at 10 µM; P62877+Q13616; actives 0.6% (n = 140,000); in vitro K48 di-Ub FRET, acceptor:donor ratio, 45 min; in the data active = inhibition above about 25%
Target sequence (P62877 whole entry, looked up): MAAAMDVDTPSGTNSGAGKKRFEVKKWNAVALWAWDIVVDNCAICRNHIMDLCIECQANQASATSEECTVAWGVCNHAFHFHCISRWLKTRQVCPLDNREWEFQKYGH
Target sequence (Q13616 whole entry, looked up): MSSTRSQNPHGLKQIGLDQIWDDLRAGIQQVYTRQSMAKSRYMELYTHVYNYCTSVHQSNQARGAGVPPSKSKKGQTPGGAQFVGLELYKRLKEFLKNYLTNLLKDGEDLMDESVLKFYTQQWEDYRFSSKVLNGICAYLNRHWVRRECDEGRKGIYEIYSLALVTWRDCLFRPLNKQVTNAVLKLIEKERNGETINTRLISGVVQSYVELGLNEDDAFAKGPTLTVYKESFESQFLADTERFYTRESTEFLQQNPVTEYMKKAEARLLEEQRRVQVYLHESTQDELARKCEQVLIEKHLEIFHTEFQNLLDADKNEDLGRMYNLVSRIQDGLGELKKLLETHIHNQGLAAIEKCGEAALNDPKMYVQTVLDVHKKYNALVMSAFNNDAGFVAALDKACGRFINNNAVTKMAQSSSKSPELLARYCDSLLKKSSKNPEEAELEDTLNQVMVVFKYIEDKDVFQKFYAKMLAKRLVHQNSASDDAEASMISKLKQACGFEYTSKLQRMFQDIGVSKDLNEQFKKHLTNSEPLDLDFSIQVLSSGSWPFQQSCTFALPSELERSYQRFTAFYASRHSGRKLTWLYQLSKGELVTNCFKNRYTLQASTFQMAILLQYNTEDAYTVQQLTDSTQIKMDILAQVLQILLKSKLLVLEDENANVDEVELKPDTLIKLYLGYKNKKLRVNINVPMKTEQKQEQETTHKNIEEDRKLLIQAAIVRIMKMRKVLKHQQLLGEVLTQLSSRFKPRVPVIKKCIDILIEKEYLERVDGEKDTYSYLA
Hits are given with their value; . = inactive.

SMILES	ROC1-CUL1 inh
Cc1ccc(-n2c(SCC(N)=O)nnc2-c2ccc(Cl)cc2)cc1	.
CC(NC(=O)c1ccccc1F)c1ccccc1 (stereo not given)	.
O=C1NC(=S)N(c2ccccc2)C(=O)/C1=C/c1cc(Br)ccc1O	.
CCOc1cc(CNCc2cccs2)cc(Br)c1OC	.
CC(=O)c1c(C)sc2c1ccc1ccccc12	.
Cc1ccc(-c2nn3c(-c4ccc(C)cc4)nnc3c3ccccc23)cc1	.
C=CCOc1ccc(Br)cc1/C=C/c1[nH]c(=O)[nH]c(=O)c1[N+](=O)[O-]	42
CC1C(=NC(=O)CSc2nnc(Cc3ccccc3)o2)C(=O)N(c2ccccc2)N1C (stereo not given)	.
CCCCC(=Nc1ccccc1C)C1C(=O)CC(c2ccccc2)CC1=O (stereo not given)	.
O=C(c1ccco1)n1nc(-c2ccco2)oc1=S	.
O=C1C=C(N2CCCCC2)c2ccccc2C1=O	79.5
COc1cc2c(cc1OC)C1=C(C3=CCC(=O)[C@@]3(C)CC1)[C@H](C)S2	25
Cc1cccc(NC(=O)CN2C(=O)S/C(=C/c3ccc(-c4cc(C(=O)O)ccc4Cl)o3)C2=O)c1	.
N#Cc1ccccc1CN1C(=O)S/C(=C/c2ccc(-c3ccc(Cl)c(C(=O)O)c3)o2)C1=O	42
O=C(CSC1=NC(=O)C(C/C=C/c2ccccc2)C(=O)N1)Nc1cccc(F)c1 (stereo not given)	.
O=C(CCn1cccn1)N(Cc1cccnc1)CC1CCN(C2CCCC2)CC1	.
Cc1cccc(N2NC(=O)/C(=C/c3ccc(-c4ccc(Cl)c(C(=O)O)c4)o3)C2=O)c1	.
CCSc1cnn(-c2ccccc2)c(=O)c1SCC	.
CCOc1cc(/C=C2/C(=O)N(c3cccc(C(F)(F)F)c3)N=C2C)ccc1OCc1ccccc1	.
Fc1ccccc1C1Nc2ccccc2-c2nnc(SCc3ccccc3)nc2O1 (stereo not given)	.
COc1cc(NC(=O)CSc2nc(-c3ccc(C)cc3)nc3c2Cc2ccccc2O3)cc(OC)c1	.
S=C(NCc1ccc(Cl)cc1)Nc1cccc2ccccc12	.
COc1ccc(CCn2c(O)cc3nn(-c4nc5ccccc5s4)c(=O)c-3c2C)cc1	80
CCc1ccc(NC(=O)CN2CCN(C3CCCCC3)C(=O)C2=O)cc1	.
CCCCCCCCCCCC[n+]1ccc(/C=C/c2ccc(N(C)C)cc2)cc1	62
SMILES	ROC1-CUL1 inh
CN(C)c1cc(N/N=C/c2ccc(-c3ccc(C(=O)O)cc3)o2)nc(N(C)C)n1	62
COCCC1CCCCN1C(=O)CC1(c2ccccc2)CC(=O)N(Cc2ccc3c(c2)OCO3)C1=O (stereo not given)	.
C=C[C@]1(C)C[C@@H](OC)C2(C)C(C)CCC3(CCC(=O)C32)[C@@H](C)C1=O (stereo not given in full)	.
O=C(CSc1nc(-c2ccc(F)cc2)nc2c1Cc1ccccc1O2)Nc1cccc(C(=O)O)c1	25
O=C1NC(=S)N=C1Cc1ccc(OCc2cccc(C(=O)O)c2)cc1	26
CCN(CC)C(=O)Cn1c(=O)n(Cc2ccc(C(=O)NCCc3ccc(OC)c(OC)c3)cc2)c(=O)c2ccccc21	.
CC1C(=NC(=O)CSc2nc(-c3ccccc3)c(-c3ccccc3)o2)C(=O)N(c2ccccc2)N1C (stereo not given)	52
N#CC(C#N)C(=NC(=Nc1ccc(Cl)cc1)c1ccccc1)C(F)(F)F	.
N#C/C(=N\Nc1c(Cl)cc(Cl)cc1Cl)C(=O)c1ccccc1	.
CCOc1cc2c(cc1OCC)C(c1ccccc1OC)CC(=O)N2 (stereo not given)	.
CCOc1cc(/C=C2\C(=O)NN(c3ccccc3)C2=O)cc(Br)c1OCc1ccc(Cl)c(Cl)c1	.
CCCCCCCCCCCCCCc1ccc(-n2cnc(C(=O)OCC)c2N)cc1	.
CCOc1cc(/C=C2/SC(=O)N(C(C)C)C2=O)c(Br)cc1OCC(=O)Nc1ccccc1	.
Cc1ccc(OCCCOc2ccc(Br)cc2/C=C2\C(=O)NN(c3ccccc3)C2=O)cc1	60.6
Cc1ccc2nc(CCC(C)C3CCC4C5CC[C@@H]6CC(O)CC[C@]6(C)C5CC[C@]34C)[nH]c2c1 (stereo not given in full)	.
CCOc1cccc(CNc2ccc(O)cc2)c1OCc1ccccc1	97
COc1ccc2nc(Cl)c(-c3nnc4c(Cl)nc5ccccc5n34)cc2c1	.
CCOc1cc(CNc2ccc(O)cc2)cc(Br)c1OCc1cccs1	75
O=C(Nc1sc2c(c1C(=O)O)CCCCC2)c1ccccc1	.
Cc1ccc(N=C2S/C(=C/c3ccccc3OCC(=O)N3CCOCC3)C(=O)N2Cc2ccccc2)cc1	.
COc1cc(=O)[nH]c(=O)n1Cc1ccccc1	.
CCOC(=O)c1ccc(N2C(=O)c3[nH]nc(-c4ccc(C)cc4)c3C2c2cccc(F)c2)cc1 (stereo not given)	.
O=C(NC(=S)Nc1ccc2c(c1)OCO2)C12CC3CC(CC(C3)C1)C2	.
COc1ccc(S(=O)(=O)N=C2C=C(Sc3ccc(C)cc3)C(=O)c3ccccc32)cc1	.
COc1cc(C=C2C(=O)OC(c3ccccc3)OC2=O)cc(Cl)c1O (stereo not given)	.
SMILES	ROC1-CUL1 inh
CC(=O)[C@]1(O)Cc2c(O)c3c(c(O)c2[C@@H](OC(C)(C)C)C1)C(=O)c1ccccc1C3=O	.
CCOC(=O)c1nn(-c2ccccc2)c(=O)c2c(N)scc12	.
COc1cccc(CNC(=O)N2CCC(Cn3cc(CO)nn3)CC2)c1	36
Cn1cnnc1SCC(=O)NC1CCCN(CCc2ccccc2)C1 (stereo not given)	.
Cc1ccc(N2NC(=O)/C(=C/c3cc(Cl)ccc3O)C2=O)cc1C	.
CCCCC(=O)Nc1cccc2cccc(S(=O)(=O)O)c12	95
O=C1NN(c2ccccc2)C(=O)/C1=C/c1ccc(OCc2ccc(Cl)c(Cl)c2)cc1	.
CCCC(=O)Nc1ccc(Cl)c(-c2nc3ccccc3s2)c1	.
O=C(O)COc1ccccc1/C=C1\C(=O)Nc2ccc(Br)cc21	.
Cc1ccccc1COc1ccc(Cl)cc1/C=C1\C(=O)NN(c2ccccc2)C1=O	.
O=C(CN1CCN(C2CCCCC2)C(=O)C1=O)Nc1ccc(Cl)cc1	.
CC(C)(C)c1cc(/C=C2\N=C(SCc3ccccc3Cl)SC2=O)cc(C(C)(C)C)c1O	.
COc1cc(-c2nc3n(n2)C(c2ccc(F)cc2)C(C(N)=O)C(C)=N3)cc(OC)c1OC (stereo not given)	.
COc1ccc(-n2c(-c3ccccc3)nnc2-c2ccc(Cl)cc2)cc1	.
CCc1ccc(N2C(=O)/C(=C/c3cccn3-c3ccccc3)C(=O)NC2=S)cc1	.
O=c1c(SCc2ccco2)c(SCc2ccco2)cnn1-c1ccccc1	31

Screens deposited in PubChem BioAssay by Pan Lab, Icahn School of Medicine at Mount Sinai.
